SARS PLpro yeast = qHTS of Yeast-based Assay for SARS-CoV PLP; S. cerevisiae expressing SARS-CoV PLpro, growth rescue; Potency, µM (series often up to 32.9 µM), hits mostly activators; hit rate 0.19% among 330,000; AID 485353, 2010; calls by dose curve; further: nearly all actives have a fitted effect of over 55% in size
Pf growth 48h = Primary qHTS for delayed death inhibitors of the malarial parasite plastid, 48 hour incubation. P. falciparum luciferase growth in erythrocytes, 48 h. Potency, µM (doses to about 28.7 µM), actives largely listed as inhibitors. hit rate 5.9% among 310,000
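Luminescence readout; reporter = integrated firefly luciferase in P. falciparum. RBC culture at 2% hematocrit, 0.1% parasitemia final, 37 C/5% CO2; decreased signal taken as growth inhibition.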
NS1 function inh = qHTS Assay for Inhibitors of Influenza NS1 Protein Function; hit rate 0.4% among 270,000; Potency, µM (top dose mostly 46.1 µM); AID 2326, 2010; calls by dose curve; further: actives are rising curves; nearly all actives have a fitted effect of over 50% in size
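Read-out: OD600 growth recovery of NS1-expressing budding yeast. Cells grown overnight at 30C in -URA glucose medium, washed, resuspended and diluted 1:100 in 2% galactose assay medium, pH 6.0. Same strain lacking NS1 served as positive control.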
Pf growth 96h = Primary qHTS for delayed death inhibitors of the malarial parasite plastid, 96 hour incubation. P. falciparum luciferase reporter growth, 96 h. Potency, µM (titrated, usually from 28.7 µM), usual class: inhibitors. hit rate 6.9% among 320,000
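Compounds incubated with erythrocytes infected by luciferase-expressing P. falciparum (2% hematocrit, 0.05% parasitemia final) for 96 hours, 37 C in 5% CO2. Growth inhibition scored as decreased luciferase luminescence.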
Hits are given with their value; i = inactive; ? = inconclusive; nt = no result given; ! = not active in a repeat. Shown are actives, neighbours in structure and some others; about 10% of the full set was active somewhere. Unless noted, the call rests on the fitted dose curve; in most records, active means well fitted inhibition curve with a large enough effect; inconclusive means small, poorly fitted or top-dose-only effect, or another doubt; inactive means no such curve, though single readings can be large or run the other way.

SMILES | SARS PLpro yeast | Pf growth 48h | NS1 function inh | Pf growth 96h
CCN(CC)S(=O)(=O)c1ccc2[nH]c(=O)cc(C(=O)NCc3ccccc3)c2c1 | i | i | i | i
N#C/C(=C\c1ccccc1)C(=O)NC1CC1 | i | i | i | i
CCN(CC)c1ccc(/C=N/NC(=O)c2nnn(-c3nonc3N)c2C(C)C)c(O)c1 | ? | 3.7µM | i | 7.38µM
CCN(Cc1cccs1)C(=O)CN1C(=O)NC(c2ccccc2)(c2ccccc2)C1=O | i | ? | nt | 13µM
CC(C)(C)N1C(=O)c2ccccc2NC(=O)N1Cc1ccc(Br)cc1 | i | nt | i | 8.3µM
Cc1nn2c(N3CCCC3)c3c(nc2c1-c1ccccc1)CCC3 | i | ? | i | ?
COc1ccc(-c2nc3cnccn3c2NCc2ccccc2)cc1SC1CCCCC1 | i | ? | nt | 13µM
CCN(CCCCCN(C)C)Cc1cc2ccccc2o1 | i | 10µM | ? | 5.2µM
CCc1ccc(CN2CCCC(C(=O)c3sccc3C)C2)o1 (stereo not drawn) | i | i | i | i
O=C(COc1ccccc1[N+](=O)[O-])Nc1ccc(N2CCN(C(=O)c3cccs3)CC2)cc1 | i | 10µM | i | i
O=C1N/C(=C/c2cccs2)C(=O)N1Cc1ccc(Br)cc1 | i | i | nt | i
O=C(CSc1n[nH]c(-c2cccs2)n1)NCCc1ccccc1 | i | i | nt | i
NC1=NC[C@H](Cc2ccc(O)cc2)N1CC1CCCCC1 | i | 5.86µM | i | 2.62µM
CCOc1ccc(NC(=O)C2CCCN(S(=O)(=O)c3cnc[nH]3)C2)cc1 (stereo not drawn) | i | i | i | i
CC(=O)Oc1c(C)cc(O)c2ccccc12 | i | ? | i | ?
CCN(CC)c1ccc(C=Nc2ccc(N(C)C)cc2)c(O)c1 | i | ? | i | ?
O=C(C1CCC(=O)N(C2CCCC2)C1)N1CCN(c2ccc(Cl)cc2)CC1 (stereo not drawn) | i | ? | i | i
CCn1c(=O)n(CC)c2cc([N+](=O)[O-])c(N3CCNCC3)cc21 | i | i | nt | 5.9µM
Cn1c(SCC(=O)Nc2ccc3nc(SCC(=O)N4CCCC4)sc3c2)nnc1-c1ccc(N)cc1 | i | nt | i | 1.3µM
CCOC(=O)c1c(NC(=O)CN2C(=O)NC(C)(c3ccc(Cl)cc3)C2=O)sc(C(=O)NC)c1C (stereo not drawn) | i | 8.3µM | i | 4.7µM
CCCS(=O)(=O)N1CCC(C(=O)NCCCOC)CC1 | i | i | i | i
OCCC1CN(Cc2ccccc2OC2CCCC2)CCN1Cc1ccsc1 (stereo not drawn) | i | ? | i | i
CCOc1ccc(CCNC(=O)c2cccc(S(=O)(=O)N3CCOCC3)c2)cc1OCC | i | ? | nt | ?
CCCCc1cc(=O)oc2cc(OCC(=O)NCCN3CCOCC3)ccc12 | i | i | i | i
CCOC(=O)C1=C(C)Nc2[nH]c(=O)[nH]c(=O)c2C1c1cccs1 (stereo not drawn) | i | i | i | i
SMILES | SARS PLpro yeast | Pf growth 48h | NS1 function inh | Pf growth 96h
CCN1CCN(c2ccc(NC(=O)CCc3c(C)nc4c(-c5ccc(F)cc5)c(C)nn4c3C)cc2)CC1 | i | ? | nt | ?
CCN(CC)c1ccc(NC(=O)C2CCCN(S(=O)(=O)c3cccnc3)C2)c(C)c1 (stereo not drawn) | i | nt | i | 9.3µM
CCCCCCSc1cc(-c2nc3cnccn3c2NCc2ccccc2)ccc1OC | i | 7.4µM | nt | 5.9µM
CCN1CCN(C(=S)Nc2cccc(C(F)(F)F)c2)CC1 | i | i | i | 9.3µM
COc1ccc(S(=O)(=O)N2CCCCCC2)cc1C(=O)NCc1ccco1 | i | nt | nt | nt
CN(C)C=Nc1c(I)cc(I)c(CCC(=O)O)c1I | nt | i | nt | i
COc1ccc(-n2nc(C(=O)NCC(=O)Nc3cccc(Cl)c3)c3ccccc3c2=O)cc1 | i | 9.28µM | ? | 11.7µM
CCN(CC)c1ccc(/C=N/NC(=O)c2ccoc2C)c(O)c1 | i | 1.31µM | i | ?
CCC(C)Sc1ccc(-c2nc3cc(C)ccn3c2NC2CCCCC2)cc1 (stereo not drawn) | i | nt | nt | nt
CC1CCCN(C(=O)c2cn(-c3ccccc3)nc2-c2cccnc2)C1 (stereo not drawn) | i | ? | nt | ?
CCOCCCNC1=C(Cl)C(=O)c2ccccc2C1=O | i | 3.7µM | i | ?
CN1CC[C@]23c4ccccc4N[C@H]1[C@]21CCN(C)[C@H]3Nc2ccccc21 | nt | i | nt | i
O=C(Nc1cccc(NC(=O)c2cccs2)c1)c1ccc([N+](=O)[O-])o1 | i | 12µM | i | 3.3µM
COCCCNC(=O)c1cn(CC(C)C)c(=O)c2c1c1ccccc1n2C | i | nt | i | nt
COc1cccc(NC(=O)c2ccco2)c1 | i | i | i | i
CC1(C)Cc2c(C#N)c(SCCO)nc(N3CCOCC3)c2CO1 | i | ? | i | ?
COC(=O)CCC/C=C1/SCC(NC(=O)c2ccccc2)C1=O (stereo not drawn) | i | nt | ? | 9.3µM
CC(c1ccccc1)[n+]1ccccc1 (stereo not drawn) | i | 9.28µM | nt | 11.7µM
COc1ccc(NC(=O)C2CC(=O)OC2c2ccccc2)cc1 (stereo not drawn) | i | i | i | 9.3µM
COc1cc(OC)cc(-c2c(C#Cc3ccsc3)c3cc(-c4ccc5c(c4)OCO5)ccc3n2C)c1 | i | nt | nt | nt
CNc1oc(-c2ccc(Cl)cc2)nc1P(=O)(c1ccccc1)c1ccccc1 | i | ? | i | 14.7µM
CC(=O)Nc1ccccc1OCc1nnc(-c2ccc(Cl)cc2)o1 | i | i | i | i
COCCCN(C(=O)CSCc1c(C)noc1C)c1c(N)n(Cc2ccccc2)c(=O)[nH]c1=O | i | i | nt | ?
O=C(c1cc2nc(-c3ccc(F)cc3)cc(C(F)(F)F)n2n1)N1CCCCC1c1cccnc1 (stereo not drawn) | i | 3.7µM | nt | i
O=C(/C=C/c1cccc([N+](=O)[O-])c1)Nc1cccc(NC(=O)c2cccs2)c1 | i | i | ? | 4.1µM
SMILES | SARS PLpro yeast | Pf growth 48h | NS1 function inh | Pf growth 96h
Cc1ccc(-c2cc(-c3ccc(C)cc3)[n+](-c3ccc(C(=O)[O-])cc3)c(-c3ccc(C)cc3)c2)cc1 | i | 3.7µM | nt | ?
CC1(C)Cc2c(C#N)c(SCCC#N)nc(N3CCOCC3)c2CS1 | i | ? | i | 4.65µM
COc1ccc(CCNC(=O)c2ccc(CNS(=O)(=O)c3cc(C)ccc3C)cc2)cc1OC | i | nt | i | 5.2µM
Cc1cc2c3c(c1)C1(C(=O)N3C(C)(C)CC2C)C(C#N)=C(N)Oc2cc(O)ccc21 (stereo not drawn) | i | 12µM | i | nt
CC(C)N(CCCNC(=O)c1ccc(CS(=O)(=O)c2c(Cl)cccc2Cl)o1)Cc1ccccc1 | i | ? | i | i
CCC1Nc2ncnc(N3CCOCC3)c2N(Cc2ccccc2)C1=O (stereo not drawn) | i | ? | nt | i
CCc1cc2c3c(c1)C1(C(=O)N3C(C)(C)CC2C)C(C#N)=C(N)N2C(=C1C#N)Nc1ccccc12 (stereo not drawn) | i | 9.3µM | i | i
Oc1[nH]c2ccc(Br)cc2c1N=Nc1ccc(C(F)(F)F)cn1 | i | ? | i | 9.3µM
COc1ccc(Cl)cc1C(=O)Nc1ccc(S(=O)(=O)N2CCCC2)cc1 | i | i | i | nt
O=C1CC(N2CCCc3ccccc32)C(=O)N1c1ccccc1 (stereo not drawn) | i | i | i | 12µM
COc1ccc(C(=O)CC(=O)c2ccc(OC)cc2)cc1 | i | i | i | i

Screening data (PubChem)
